Test results taken from PubChem BioAssay (NCATS).
Values joined by “and” are separate entries in the source; they are usually repeats but may differ in a detail not shown here. Identical values can stand only once. Inconclusive results are not listed. Entries that show only a call come without a potency. Active and inactive are the calls of the source. Calls follow the shape of the dose curve; as a rule, active = well fitted curve in the direction sought with a large enough effect; inconclusive = small, poorly fitted or top-dose-only effect, or another doubt; inactive = no such curve, though single readings can be large; an effect the other way counts as inactive or inconclusive.

Tests used:
[1] = qHTS assay to identify small molecule inhibitors of chordoma cells - UCH-1 (AID 1259355); conditions: UCH-1 chordoma viability, CellTiter-Glo, 48 h, combination, with auranofin plus four topoisomerase inhibitors; series mostly up to 46.1 µM; also: nearly all actives have a fitted effect of over 55% in size
Outline: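 800 cells/well, overnight attach; compounds pinned at 15 concs, then auranofin/camptothecin/doxorubicin/rubitecan/topotecan combo added; 48hr 37 C, 5% CO2; CellTiter-Glo, 30min RT, luminescence.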

[2] = qHTS assay to identify small molecule inhibitors of chordoma cells - UCH-2 (AID 1259356); conditions: UCH-2 chordoma viability, CellTiter-Glo ATP luminescence, 48 h; series mostly up to 46.1 µM
[3] = P-glycoprotein substrates identified in KB-8-5-11 adenocarcinoma cell line, qHTS therapeutic library screen (AID 1346987); conditions: KB-8-5-11 (P-gp overexpressing) viability, CellTiter-Glo, 72 h; series mostly up to 44.5 µM; also: nearly all actives have a fitted effect of over 65% in size
Outline: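 Compounds are pinned in dose-response onto KB-8-5-11 cells (500 cells/well, colchicine-free medium) and left 72 h at 37 degree C. CellTiter-Glo luminescence then yields AC50 values.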
Potency is read from the fitted curve at half-maximal effect.

SMILES | Potency [1] | Potency [2] | Potency [3]
CN[C@@H]1[C@@H](O)[C@@H](O[C@@H]2[C@@H](O)[C@H](OC3OC(CN)=CCC3N)[C@@H](N)C[C@H]2N)OC[C@]1(C)O (some centres undefined) | inactive | inactive | inactive
O=C1c2ccccc2CN2C(=O)c3ccccc3CN12 | inactive | inactive | inactive
CC(C)CN(C[C@@H](O)[C@H](Cc1ccccc1)NC(=O)O[C@@H]1CCOC1)S(=O)(=O)c1ccc(N)cc1 | inactive | inactive | inactive
CC(CCc1ccc(O)cc1)NCC(O)c1ccc(O)cc1 (centres undefined) | inactive | inactive | inactive
COc1cc(S(C)=O)ccc1-c1nc2ncccc2[nH]1 (centres undefined) | inactive | inactive | inactive
O=C(O)C1=C(CSc2nnnn2CS(=O)(=O)O)CS[C@@H]2[C@H](NC(=O)[C@H](O)c3ccccc3)C(=O)N12 | inactive | inactive | inactive
COc1ccc2c(=O)c(C)c(-c3ccccc3)oc2c1CN(C)C | inactive | inactive | inactive
O=C[C@H](O)[C@@H](O)[C@@H](O)[C@H](O)CO | inactive | inactive | inactive
CC(C)C1=CC2=CC[C@@H]3[C@](C)(CCC[C@@]3(C)C(=O)O)[C@H]2CC1 | inactive | inactive | inactive
CC1(C)S[C@@H]2[C@H](NC(=O)C3(N)CCCCC3)C(=O)N2[C@H]1C(=O)O | inactive | inactive | inactive
O=C(O)CN(CC(=O)O)CC1=CC2C(=CC1=O)Oc1cc(O)c(CN(CC(=O)O)CC(=O)O)cc1C21OC(=O)c2ccccc21 (centres undefined) | inactive | inactive | inactive
CCCCC/C=C\CCC(=O)N[C@H]1[C@H](Oc2c3cc4cc2Oc2ccc(cc2Cl)[C@@H](O[C@@H]2O[C@H](CO)[C@@H](O)[C@H](O)[C@H]2NC(C)=O)[C@@H]2NC(=O)[C@H](NC(=O)[C@@H]4NC(=O)[C@H]4NC(=O)[C@@H](Cc5ccc(c(Cl)c5)O3)NC(=O)[C@H](N)c3ccc(O)c(c3)Oc3cc(O)cc4c3)c3ccc(O)c(c3)-c3c(O[C@H]4O[C@H](CO)[C@@H](O)[C@H](O)[C@@H]4O)cc(O)cc3[C@@H](C(=O)O)NC2=O)O[C@H](CO)[C@@H](O)[C@@H]1O | inactive | inactive | inactive
CC(=O)[O][Al][O]C(C)=O | inactive | inactive | inactive
O=C1N=C2SCCN2C(=O)C1Cc1ccc(Cl)cc1 (centres undefined) | inactive | inactive | inactive
C[C@@H]1C[C@H]2[C@@H]3C[C@H](F)C4=CC(=O)C=C[C@]4(C)[C@@]3(Cl)[C@@H](O)C[C@]2(C)[C@H]1C(=O)COC(=O)C(C)(C)C | inactive | inactive | inactive
O=C1NC(=O)[C@H]2[C@@H]1[C@@H]1C=C[C@H]2C1 | inactive | inactive | inactive
CN1C(=O)C[C@@H](C(=O)N[C@@H](Cc2cnc[nH]2)C(=O)N2CCC[C@H]2C(N)=O)NC1=O | inactive | inactive | inactive
O=P(O)(O)O | inactive | inactive | inactive
CCN(CC)CCOc1ccccc1OC | inactive | inactive | inactive
O=C1C2CC3CC1CC(O)(C3)C2 | inactive | inactive | inactive
COC(=O)[C@@H](N)CS | inactive | inactive | inactive

SMILES | Potency [1] | Potency [2] | Potency [3]
c1ccc2c(c1)OCC(CN1CCCCC1)O2 (centres undefined) | inactive | inactive | inactive
ClC(Cl)Cl | inactive | inactive | inactive
O=[n+]1ccn([O-])c2ccccc21 | inactive | inactive | inactive
C=C1CC[C@H](O)C/C1=C\C=C1/CCC[C@]2(C)[C@@H]([C@H](C)CCCC(C)C)CC[C@@H]12 | inactive | inactive | inactive
COc1ccc(C(=O)c2ccc(C)cc2)c(O)c1 | inactive | inactive | inactive
O=[N+]([O-])O[C@@H]1CO[C@H]2[C@@H]1OC[C@@H]2O | inactive | inactive | inactive
NC(N)=O | inactive | inactive | inactive
CCCCC(CC)COS(=O)(=O)O (centres undefined) | inactive | inactive | inactive
COC1=C(OC)C(=O)C(C/C=C(\C)CC/C=C(\C)CC/C=C(\C)CC/C=C(\C)CC/C=C(\C)CC/C=C(\C)CC/C=C(\C)CC/C=C(\C)CC/C=C(\C)CCC=C(C)C)=C(C)C1=O | inactive | inactive | inactive
[O-][N+](=Nc1ccccc1)c1ccccc1 | inactive | inactive | inactive
CCCC(=O)O | inactive | inactive | inactive
CC1(C)C(\C=C/C=C\C=C/C=C2/N(CCCCS(=O)(=O)O)c3ccc4ccccc4c3C2(C)C)=[N+](CCCCS(=O)(=O)[O-])c2ccc3ccccc3c21 | inactive | inactive | inactive
NC[C@@H]1O[C@H](O[C@H]2[C@@H](O)[C@H](O[C@@H]3[C@@H](O)[C@H](N)C[C@H](N)[C@H]3O[C@H]3O[C@H](CO)[C@@H](O)[C@H](O)[C@H]3N)O[C@@H]2CO)[C@H](N)[C@@H](O)[C@@H]1O | inactive | inactive | inactive
CC(C)CCCCCCc1ccc(O)cc1 | inactive | inactive | inactive
CC(C)(COP(=O)(O)OP(=O)(O)OC[C@H]1O[C@@H](n2cnc3c(N)ncnc32)[C@H](O)[C@@H]1OP(=O)(O)O)C(O)C(=O)NCCC(=O)NCCS (some centres undefined) | inactive | inactive | inactive
CC[C@H](C)[C@@H]1NC(=O)[C@H](Cc2ccc(O)cc2)NC(=O)[C@@H](N)CSSC[C@@H](C(=O)N2CCC[C@H]2C(=O)N[C@@H](CC(C)C)C(=O)NCC(N)=O)NC(=O)[C@H](CC(N)=O)NC(=O)[C@H](CCC(N)=O)NC1=O | inactive | inactive | inactive
COc1ccc(/C=C/C(=O)OCCC(C)C)cc1 | inactive | inactive | inactive
NC(=O)Oc1ccc(Cc2ccccc2)cc1 | inactive | inactive | inactive
CO[C@@]1(NC(=O)C2SC(=C(C(N)=O)C(=O)O)S2)C(=O)N2C(C(=O)O)=C(CSc3nnnn3C)CS[C@@H]21 (some centres undefined) | inactive | inactive | inactive
CCCC(CCC)C(=O)OC1C[C@H]2CC[C@@H](C1)[N+]2(C)C (some centres undefined) | inactive | inactive | inactive
CC(O)CN(C)C (centres undefined) | inactive | inactive | inactive

SMILES | Potency [1] | Potency [2] | Potency [3]
CCCCCCCCCCCC(=O)N(CCO)CCO | inactive | inactive | inactive
CCCCCc1ccc(C)cc1O | inactive | inactive | inactive
CC[C@H](CC[C@@H](C)[C@H]1CC[C@H]2[C@@H]3CC=C4C[C@@H](O)CC[C@]4(C)[C@H]3CC[C@]12C)C(C)C | inactive | inactive | inactive
O=C(CCCCCCCCCCCCC1CCCC1)Nc1ccc(S(=O)(=O)c2ccc(NC(=O)CCCCCCCCCCCCC3CCCC3)cc2)cc1 | inactive | inactive | inactive
CC(=NCc1ccccc1)c1ccccc1O | inactive | inactive | inactive
CCCCC[C@H](O)/C=C/[C@@H]1[C@H]2C/C(=C/CCCC(=O)O)O[C@H]2C[C@H]1O | inactive | inactive | inactive
O[C@@H]([C@H](O)[C@H](O)CBr)[C@H](O)CBr | inactive | inactive | inactive
NC(=O)CC[C@@H]1NC(=O)[C@H](Cc2ccccc2)NC(=O)[C@H](Cc2ccc(O)cc2)NC(=O)[C@@H](N)CSSC[C@@H](C(=O)N2CCC[C@H]2C(=O)N[C@@H](CCCN=C(N)N)C(=O)NCC(N)=O)NC(=O)[C@H](CC(N)=O)NC1=O | inactive | inactive | inactive
CC(C)=CCC/C(C)=C/CC/C(C)=C/CC/C=C(\C)CC/C=C(\C)CCC=C(C)C | inactive | inactive | inactive
FC(F)OC(Cl)C(F)(F)F (centres undefined) | inactive | inactive | inactive
CCC[C@@H]1C[C@@H](C(=O)N[C@@H]([C@H]2O[C@H](SC)[C@H](O)[C@@H](O)[C@H]2O)[C@H](C)Cl)N(C)C1 | inactive | inactive | inactive
Cc1ccccn1 | inactive | inactive | inactive
CO/N=C(\C(=O)N[C@@H]1C(=O)N2C(C(=O)O)=CCS[C@H]12)c1csc(N)n1 | inactive | inactive | inactive
CCCCCCCCCc1ccc(OCCOCCO)cc1 | inactive | inactive | 4.61 µM (active)
CC1CC(OC(=O)C(O)c2ccccc2)CC(C)(C)C1 (centres undefined) | inactive | inactive | inactive
CC(=O)[C@@]1(O)CC[C@H]2[C@@H]3C=C(Cl)C4=CC(=O)[C@@H]5C[C@@H]5[C@]4(C)[C@H]3CC[C@@]21C | inactive | inactive | inactive
CC[C@@]1([C@@H]2O[C@@H]([C@H]3O[C@@](O)(CO)[C@H](C)C[C@@H]3C)C[C@@H]2C)CC[C@H]([C@]2(C)CC[C@]3(C[C@H](O)[C@@H](C)[C@@H]([C@@H](C)[C@@H](OC)[C@H](C)C(=O)O)O3)O2)O1 (stereo in doubt) | 1.26 µM (active) | inactive | 6.51 µM (active) and 5.8 µM (active)
O=C(O)[C@H]1C(=CCO)O[C@H]2CC(=O)N12 | inactive | inactive | inactive
CC(=O)OCC(=O)[C@@]1(O)CC[C@H]2[C@@H]3CCC4=CC(=O)CC[C@]4(C)C3=CC[C@@]21C | inactive | inactive | inactive
O=C(OC[C@H]1O[C@@H](OC(=O)c2cc(O)c(O)c(OC(=O)c3cc(O)c(O)c(O)c3)c2)[C@H](OC(=O)c2cc(O)c(O)c(OC(=O)c3cc(O)c(O)c(O)c3)c2)[C@@H](OC(=O)c2cc(O)c(O)c(OC(=O)c3cc(O)c(O)c(O)c3)c2)[C@@H]1OC(=O)c1cc(O)c(O)c(OC(=O)c2cc(O)c(O)c(O)c2)c1)c1cc(O)c(O)c(OC(=O)c2cc(O)c(O)c(O)c2)c1 | 15.8 µM (active) | 16.4 µM (active) | 23.1 µM (active)
Cc1ncc(C[n+]2csc(CCOP(=O)(O)OP(=O)(O)O)c2C)c(N)n1 | inactive | inactive | inactive
